In PubChem BioAssay AID900 (National Center for Advancing Translational Sciences (NCATS), 2007):
Several values for one entry are separate records, joined by “and”; a condition that tells them apart may be missing. Equal values may be shown once. Hit rate of the full screen: of about 75,000 compounds, about 20 (0.03%) were called active. Inconclusive results (about 1%) are left out. Calls follow the shape of the dose curve; as a rule, active = well fitted inhibition curve with a large enough effect; inconclusive = small, poorly fitted or top-dose-only effect; inactive = flat fitted curve, though single readings scatter. Only a sample is shown.

biological target: Caspase-1 (Homo sapiens) (UniProt P29466); assay: qHTS Assay for Allosteric/Competitive Inhibitors of Caspase-1; settings: Caspase-1 enzyme, Ac-WEHD-AFC fluorogenic rate; series mostly up to 57.5 µM
Text: NIH Molecular Libraries Screening Centers Network [MLSCN]
NIH Chemical Genomics Center [NCGC]
PI Name: Dr. James Wells,
Dr. Enrique Perez-Paya, Dr.Janice Williams, Dr. Dennis Wolan, a person
The caspases (Cysteine Aspartyl Protease) comprise a related family of 14 dimeric proteases that are critical mediators of apoptosis (programmed cell death) and inflammation. The caspases represent an important class of drug targets for stroke, ischemia, cancer and inflammatory diseases. […] One goal of this project was to identify compounds that act as allosteric inhibitors via stabilizing the procaspase form of the enzyme. Previous work in Well's laboratory has shown that such allosteric inhibitors can be identified and these act by binding at the dimer interface of enzyme (Hardy, Lam et al., 2004).
The biochemical assay was configured using purified caspase 1 at a high enzyme concentration to promote formation of the homodimers and thus facilitate the identification of allosteric inhibitors. The overall goal was to identify reversible inhibitors with better drug-like properties than the currently available set of aspartyl-containing peptidomimetics that covalently bind the active site. Caspase 1 was assayed using the profluorescent substrate Ac-WEHD-AFC. After initiation of the assay with substrate the plates were rapidly read using an automated robotic system (Kalypsys, Inc.) to maintain consistent timing. A kinetic mode of detection was used where the initial rate was collected (estimated final product formation was ~10%). Compounds were screened as a concentration-titration series that ranged from 57 uM to 0.7 nM. Below is the protocol used for caspase 1.
NCGC Assay Protocol Summary:
Caspase 1 was prepared in buffer (50 mM HEPES pH 7.5, 50 mM KCl, 200 mM NaCl, 10 mM DTT, 0.1% CHAPS) at a concentration of 66.6 nM and 3 uL was dispensed to all wells using black solid Kalypsys 1536-well plates. 20 nL of DMSO containing compounds was added using a pin-tool (Kalypsys Inc.) to columns 5-48. Then 20 nL of DMSO solution from a control plate was added to columns 1-4. Controls were: Column 1, 16 point titration with each concentration in duplicate (1:1 dilutions in DMSO; final starting concentration was 57 uM) of the caspase 1 inhibitor Ac-WEHD-CHO (Alexis Biochemicals); Column 2, a 16 point titration with each concentration in duplicate of the free AFC fluorophore prepared in DMSO (Alexis Biochemicals), final starting was 40 uM; Column 3 neutral (DMSO only) control; Column 4: DMSO alone, to serve as a negative control (no substrate was added). Then 1 uL of 20 uM the substrate Ac-WEHD-AFC (Alexis Biochemicals) prepared in the same buffer was dispensed to all wells except columns 2 and 4 and the plates were immediately transferred (< 1 min) to the Viewlux. The plates were then exposed using 405 nm excitation/520 nm emission filters for 4 sec and read at 20 sec intervals for 3 min. Final enzyme concentration was 50 nM and the final substrate concentration was 5 uM.
Concentration-response curves were fitted to the data calculated from slope of the linear regression of fluorescent intensity versus time (the rate). The concentration-effect curves were then classified based on curve quality (r2), response magnitude and degree of measured activity. […] Inconclusive compounds had appreciable concentration-dependent effects on both the measured rate and the interpolated basal fluorescence intensity at the start of the reaction but where the basal fluorescent intensity was marginal (e.g. < 10-fold). Inconclusive compounds also encompass highly fluorescent compounds (>100-fold increases in fluorescent intensities values relative to controls) where artificial concentration-dependent decreases in the rate occurred at high compound concentrations due to fluorescent interferences.
Keywords: Caspase 1, proteases, profluorescent, MLSMR, MLSCN, NIH Roadmap, qHTS, NCGC

Structure (SMILES) | activity change, negative = inhibition
CC(C)N(CCNC(=O)c1ccc(-n2c(=O)c(=O)[nH]c3ccccc32)cc1)C(C)C | inactive
Cc1ccccc1CSCC(=O)NC(=O)NC(C)(C)C | inactive
O=C(O)CCC(=O)NCc1ccc2[nH]c3c(c2c1)CCCC3 | inactive
CCn1ncc(C2=NOC(C(=O)Nc3ccccc3C(=O)OC)C2)c1C (configuration not stated) | inactive
CO[C@H]1COC(=O)[C@@H](C)NC(=O)C/C=C\[C@@H](C)[C@H](OC)COC(=O)C/C=C\[C@@H]1C | 1.2% [at 11.5 µM] (inactive)
CO/N=C\[C@@H](C)[C@H](OCc1ccccc1)C(C)C | 1.85% [at 11.5 µM] (inactive)
CC(=O)OCC(=O)C1CCC2C3CCC4=CC(=O)CC[C@@]4(C)C3CC[C@]12C (some centres not stated) | inactive
CC(C)[C@@H](OCc1ccccc1)[C@H](C)/C=N\OC[C@@H](C)[C@H](OCc1ccccc1)C(C)C | -1.54% [at 11.5 µM] (inactive)
COC(=O)CC1C(C)(C)C(OC(C)=O)C2CC3=C4CC(=O)OC(c5ccoc5)[C@]4(C)CCC3[C@@]1(C)C2=O (some centres not stated) | inactive
O=C(CSc1nc2ccccc2[nH]1)c1cccs1 | inactive
CC(=O)Oc1c2c(c3c(c1CC=C(C)C)O[C@@]14C(=CC5CC1C(C)(C)OC4(C/C=C(\C)C(=O)O)C5=O)C3=O)OC(C)(CCC=C(C)C)C=C2 (some centres not stated) | inactive
Cc1cc(C)cc(C#CC2C=CC(Oc3ccc(C4CCCC4)cc3)C(CO)O2)c1 (configuration not stated) | -0.183% [at 11.5 µM] (inactive)
Cc1sc2c(c1C)c(=O)n(-c1ccccc1)c1nncn21 | inactive
CC(C)CN1CCc2nc(-c3ccccc3)c3c(c2C1)COC(C)C3 (configuration not stated) | -0.646% [at 11.5 µM] (inactive)
C=CCOC(=O)C(C(C)=O)C(NC(=O)OC)c1ccccc1 (configuration not stated) | -2.17% [at 11.5 µM] (inactive)
COc1c(C(C)C)oc2cc3oc(=O)ccc3cc12 | inactive
Cc1oc(C)c(C(=O)NCCCC(=O)O)c1C(=O)NCCCC(=O)O | inactive
CC(CCC(=O)O)C1CCC2C3C(O)C[C@@H]4CC(O)CC[C@@]4(C)C3CC[C@@]12C (some centres not stated) | inactive
CN(C)CCc1c[nH]c2ccc(Cn3cncn3)cc12 | inactive
Nc1ncn(C2OC(CO)C(O)C2O)c(=O)n1 (configuration not stated) | inactive
Cc1occc1C(=O)Nc1nnc(C2CCCCC2)s1 | inactive
Oc1ccc2c(c1)OCC1c3cc4c(cc3OC21)OCO4 (configuration not stated) | inactive
C#CCC(C(=O)OC)(C(=O)OC)C(C[N+](=O)[O-])c1ccccc1 (configuration not stated) | -0.949% [at 11.5 µM] (inactive)
O=C(c1cccs1)N1CCN(Cc2ccc3c(c2)OCO3)CC1 | inactive
C=C[C@](C)(O)CCC1C(=C)CCC2[C@@](C)(CO)CCC[C@@]12C (some centres not stated) | inactive
C=C1C([C@@]2(C)C(OC(C)=O)CC(=O)O[C@@](C)(COC(C)=O)C2CC(=O)OC)C(OC=O)C(OC(=O)C(O)C(C)CC)[C@]2(C)C(c3ccoc3)CC(=O)C12O (some centres not stated) | inactive

Structure (SMILES) | activity change, negative = inhibition
CSc1ccc(Cl)c(C(=O)OCC(=O)N2CC(C)OC(C)C2)c1 (configuration not stated) | inactive
CC(C)(C)c1ccc(OC2C=CC(C#Cc3ccccc3)OC2CO)cc1 (configuration not stated) | -6.01% [at 11.5 µM] (inactive)
COc1cccc([C@H]2Oc3ccc(OC)cc3/C(=N\OCC[C@@H]3C=C[C@H](OC(C)=O)[C@H](COC(C)=O)O3)[C@@H]2O)c1 | -0.817% [at 11.5 µM] (inactive)
CC(=O)OCCC(C)C | inactive
CCCNC(=O)OC[C@@H]1O[C@H](c2ccccc2)C=C[C@@H]1Oc1ccc(OC)cc1 | -0.962% [at 11.5 µM] (inactive)
CO[C@H]1COC(=O)C/C=C\[C@H](C)COC(=O)[C@@H](OCc2ccccc2)/C=C\[C@@H]1C | -1.1% [at 11.5 µM] (inactive)
C=CCNC(=O)CCCC(=O)NCC=C | inactive
Oc1cc(O)c2c(c1)OC(c1ccc(O)c(O)c1)C(O)C2 (configuration not stated) | inactive
Cn1c(=O)n2n(c1=O)[C@H]1[C@H](O)[C@H]3O[C@H]3C(=O)[C@H]1CC2 | 1.82% [at 11.5 µM] (inactive)
N#Cc1c(/N=C/N2CCCC2)oc(-c2ccccc2)c1-c1ccccc1 | inactive
O=C(c1ccc(-n2cnnn2)cc1)N1CCN(C(c2ccccc2)c2ccccc2)CC1 | inactive
CC(C)CO/N=C1/C[C@@H](O)[C@@H](O)[C@@H]2[C@@H]3C(=O)N(C[C@@H]4CCCO4)C(=O)[C@H]3CC[C@@H]12 | -2.12% [at 11.5 µM] (inactive)
COC(=O)c1ccc(C(NC(=O)OCc2ccccc2)/C(C)=C/[C@@H](C)C(=O)NCc2cc(C)on2)cc1 (some centres not stated) | inactive
COC(=O)[C@@H]1C[C@@]2(O)[C@H](O)[C@H](O)[C@H](O)C[C@H]2N1Cc1ccc(C)s1 | inactive
OC(CCl)CCl | inactive
CCCn1c(-c2ccc(F)cc2)nc2c(NC3CCN(Cc4ccccc4)C3)nc(C)nc21 (configuration not stated) | inactive
CO[C@@H]1COC(=O)C/C=C\[C@H](C)[C@@H](NS(=O)(=O)c2ccc(C)cc2)COC(=O)C/C=C\[C@@H]1C | 2.78% [at 11.5 µM] (inactive) and -1.73% [at 11.5 µM] (inactive)
COC(=O)C1=C(N)Oc2cc(C)oc(=O)c2C1c1cccnc1 (configuration not stated) | inactive
COC(=O)C(C(=O)OC)[C@@H]1CCCC(=O)C1 | -6.21% [at 11.5 µM] (inactive)
CO[C@H]1COC(=O)CCC[C@@H](C)[C@H](OC)COC(=O)[C@@H](C)NC(=O)C/C=C\[C@@H]1C | -4.01% [at 11.5 µM] (inactive)
CC(C)C(NC(=O)OCc1ccccc1)C(=O)OCC(=O)N1C(C)CCCC1C (configuration not stated) | inactive
Cc1c(O)cc(O)c2c(=O)c(-c3ccc(O)cc3)coc12 | inactive
C/C(CCN1CCCCc2nc(C)c(C)cc21)=N\O[C@@H](C)c1cn([C@@H]2COC[C@@H]2O)nn1 | -3.82% [at 11.5 µM] (inactive)
Cc1cc(NC(=O)COn2nnc3ccccc32)no1 | inactive
CCC1=C(OC(=O)N(CC)CC)N2C(=O)OC(=NCCc3c[nH]c4ccccc34)[C@]2(C)[C@H]2C1=CC[C@H]1C(=O)N(CC)C(=O)[C@H]12 | inactive
C/C(CCN1CCc2nc(-c3ccccc3)c(-c3ccccc3)cc2C1)=N\O[C@@H](C)c1cn([C@@H]2COC[C@@H]2O)nn1 | -2.17% [at 11.5 µM] (inactive)
